The values below come from PubChem BioAssay (NCI).

Several values for one entry are separate records, joined by “and”; a condition that tells them apart may be missing. Identical values can stand only once. Compounds without any hit were thinned out: in the full panel of roughly 79,000, 15% have a hit. Values without a mark were called inactive. Activity calls are given as the source filed them. Rule as the data show it: active = growth inhibition above about 70%; inactive = the rest.

Assay [1] in a line: NCI Yeast Anticancer Drug Screen. Data for the rad50 strain (AID 155).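 Also: 0% = growth of vehicle-only cultures of the same strain.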 Conditions: S. cerevisiae rad50 strain growth inhibition; at 50.0 µM; active compounds read high. The gist of the method: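 Yeast carrying a defined DNA repair defect were exposed to test compounds, and growth was compared with vehicle-treated controls to give percent inhibition.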
The nature of assay [2]: NCI Yeast Anticancer Drug Screen. Data for the mec2-1 strain (AID 157). The settings on record: S. cerevisiae mec2-1 strain, at 50.0 µM, active compounds read high. The gist of the method:
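Cells of the genetically defined mec2-1 yeast strain are incubated with test compound. Inhibition of growth is calculated against vehicle-treated controls.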

The nature of assay [3]: NCI Yeast Anticancer Drug Screen. Data for the sgs1 mgt1 strain (AID 161).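 Also: 0% = growth of cultures given vehicle only.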 The settings on record: S. cerevisiae sgs1 mgt1 strain, at 50.0 µM, active compounds read high. The method, boiled down:
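Mutant yeast exposed to compound; growth scored against vehicle-only wells.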

The nature of assay [4]: NCI Yeast Anticancer Drug Screen. Data for the cln2 rad14 strain (AID 165).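 Also: 0% = growth equal to vehicle treated cultures.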 Conditions: S. cerevisiae cln2 rad14 strain, at 50.0 µM, active compounds read high. The gist of the method:
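The screen exposed genetically defined yeast (cln2 rad14) to test compounds and scored growth inhibition relative to vehicle-treated controls.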

Assay [5] in a line: NCI Yeast Anticancer Drug Screen. Data for the bub3 strain (AID 167). Conditions: S. cerevisiae bub3 mutant strain, at 50.0 µM, active compounds read high. The method, boiled down:
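Compounds were applied to a genetically altered yeast strain carrying a cell-cycle control defect. Growth inhibition was scored against vehicle-treated controls.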

Assay [6] can be described thus: NCI Yeast Anticancer Drug Screen. Data for the mlh1 rad18 strain (AID 175). Conditions: S. cerevisiae mlh1 rad18 strain growth inhibition; at 50.0 µM; active compounds read high. The method, boiled down:
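Compound-treated yeast growth, normalised to vehicle controls. Strain bears defined DNA repair mutations.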

For `CCCC[P+](C#Cc1ccccc1)(CCCC)CCCC`, the growth inhibition is 8.65% in assay [1]; 3.5% in assay [2]; 9.5% in assay [3]; 3.75% in assay [4]; -3.2% in assay [5]; 2% in assay [6].
As for `C[CH2][Sn]([CH2]C)([CH2]CC(=O)OC)[CH2]CC(=O)OC`, the growth inhibition in assay [1] is 20.4%; in assay [2], 18.4%; in assay [3] it was 1%; in assay [4], -11%; in assay [5], -24.2%; in assay [6], -64.2%.
Take `O=C(O)C(O)C(O)C(O)C(O)C(O)C(O)CO.[Cd]` (centres undefined): the growth inhibition is 29.4% and 27.9% in assay [1]; 15.2% and 26.5% in assay [2]; 20.2% and 20.4% in assay [3]; 19.4% and 28.7% in assay [4]; 4.6% and -7.8% in assay [5]; -1.55% and 0.55% in assay [6].
With `[Cl][Hg][c]1cccc(I)c1N=Nc1ccccc1`, the growth inhibition in assay [1] is 81.9% (active); in assay [2] it was 21.3%; in assay [3], 66.2%; in assay [4], 4.9%; in assay [5] it was 2.25%; in assay [6], 69.8%.
With `CCC1(/C(C)=C/C(C)C)C(=O)NC(=O)NC1=O`, the growth inhibition in assay [1] was 15.8% and 16.3%; in assay [2] it was 12.8% and 4.6%; in assay [3] it was 1% and 6.15%; in assay [4], 8.8% and -11.4%; in assay [5] it was 4.65% and 2.35%; in assay [6], 4.15% and 5.05%.
On to `C/C(=N\N1CN(C(C)C(=O)O)P(N(CCO)CCO)N=C1N)c1cccs1` (centres undefined), for which the growth inhibition in assay [1] is -5.45%; in assay [2], -11.2%; in assay [3] it was 5.85%; in assay [4] it was -18.6%; in assay [5], 7.95%; in assay [6], -8.4%.
For `Nc1nc(N)c2cnnn2n1`, the growth inhibition is 18.1% in assay [1]; -13.2% in assay [2]; 17.3% in assay [3]; 11.9% in assay [4]; 4.05% in assay [5]; 20.8% in assay [6].
Regarding `COP(=O)(O)NC(C)=O`, the growth inhibition in assay [1] was 13.7%; in assay [2] it was -23.9%; in assay [3], 8.85%; in assay [4] it was -64.5%; in assay [5], 9.45%; in assay [6], -8.4%.
Take `CCOC(=O)CC1=N/C(=N/C(=N)N[N+](=O)[O-])SC1`: the growth inhibition is 7.45% in assay [1]; -5.3% in assay [2]; 10.4% in assay [3]; 7.6% in assay [4]; 15.3% in assay [5]; 16% in assay [6].
In the case of `CN(C)S(=O)(=O)N(SC(F)(Cl)Cl)c1ccccc1`, the growth inhibition in assay [1] is 98.8% (active); in assay [2] it was 99.5% (active); in assay [3] it was 99.4% (active); in assay [4] it was 98.8% (active); in assay [5], 99.2% (active); in assay [6], 99% (active).
With `C=C[CH2][Sn]([CH2]C=C)([c]1ccccc1)[c]1ccccc1`, the growth inhibition was 47.6% in assay [1]; 18.6% in assay [2]; 28.8% in assay [3]; 6.7% in assay [4]; -7.55% in assay [5]; 16.4% in assay [6].
Regarding `COc1cccc(C2CC23C(=O)NC(=O)NC3=O)c1` (centres undefined), the growth inhibition in assay [1] is -18%; in assay [2] it was -14.2%; in assay [3], -2.1%; in assay [4] it was 6.6%; in assay [5], -19.2%; in assay [6], -21.2%.
Consider `[O-][N+]12CCCCC1C1CC(C2)C2CCCC(c3ccccc3)N2C1` (centres undefined), for which the growth inhibition in assay [1] was 3.55%; in assay [2], -25.1%; in assay [3], -22.8%; in assay [4], -34.8%; in assay [5], -28%; in assay [6], -59.2%.
On to `S=C(N/N=C/c1ccc(Cl)cc1)NC1CN2CCC1CC2` (centres undefined), for which the growth inhibition is -1.6% in assay [1]; 9.6% in assay [2]; -22.1% in assay [3]; -15.8% in assay [4]; -7.9% in assay [5]; 11.7% in assay [6].
In the case of `CSCCC(N)C(=O)O` (centres undefined), the growth inhibition in assay [1] was -50.4% and -3.35%; in assay [2] it was 9.55% and -25.1%; in assay [3], -6% and -7.65%; in assay [4] it was -27.8% and -1%; in assay [5], 32.4% and -11.6%; in assay [6], -103% and -2.65%.
In the case of `CN(C)CCC(=O)c1ccccc1`, the growth inhibition in assay [1] is 3.05% and -40.5%; in assay [2], 0.7% and 11.3%; in assay [3] it was 5.85% and -7.35%; in assay [4], -0.6% and -27.6%; in assay [5], 4.35% and -1.8%; in assay [6], 4.4% and 10.6%.
Take `CC(=O)CC(C)=O.[Cl][Sb]1([Cl])[CH2]CC[CH2]1`: the growth inhibition in assay [1] was -22.4%; in assay [2], -11.8%; in assay [3] it was -17.1%; in assay [4], -0.75%; in assay [5] it was 1.25%; in assay [6], 5.55%.
As for `Oc1cc(Cl)c(O)c(Cl)c1`, the growth inhibition in assay [1] was 2.9%; in assay [2] it was -2.05%; in assay [3], 4.15%; in assay [4], -37.9%; in assay [5] it was -20.2%; in assay [6] it was -7.55%.
For the molecule `O=P1(c2ccccc2)NC2CCCCC2N1` (centres undefined), the growth inhibition is 24.2% in assay [1]; -8.05% in assay [2]; -5.3% in assay [3]; -87% in assay [4]; -0.9% in assay [5]; 2.95% in assay [6].
